Data as given in PubChem BioAssay AID463195 (Sanford-Burnham Center for Chemical Genomics, 2010).
Out of some 330,000 compounds screened, about 4,600 (1.4%) were called active. This is one part of a sample in which actives are shown more often than they occur.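 How the source made its calls: active means inhibition of 40% or more at the single tested concentration; inactive means the rest.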

Test: growth inhibitors of isogenic TIM10 control yeast, primary screen, counter-screen for tim10-1 yeast inhibitor project, luminescence, uHTS (AID 463195);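 further: wild-type TIM10 isogenic control strain grown at permissive 25 °C; 0% = DMSO yeast wells and 100% = minimal medium wells without yeast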
Conditions: S. cerevisiae TIM10 strain growth, BacTiter-Glo luminescence, 24 h; at 10 µM; hits give high values

Compound	inhibition
N/C(Cc1ccc([N+](=O)[O-])cc1)=N\OC(=O)C1CCCCC1	56% (active)
NC(=O)c1cc(S(=O)(=O)N2CCCC2)ccc1OCc1ccc(F)cc1	-5.53% (inactive)
COc1ccc(CNC(=O)c2ccc3oc(C(C)C)nc3c2)cc1	2.31% (inactive)
CN(C)CCCN(C(=O)c1ccc(S(=O)(=O)N2CCCCCC2)cc1)c1nc2cc3c(cc2s1)OCCO3	11.4% (inactive)
O=C(COC(=O)c1ccc(Br)o1)NC12CC3CC(CC(C3)C1)C2	25.9% (inactive)
Cc1cccc(C)c1NC(=O)N1CC(C)OC(C)C1 (stereo not given)	-0.538% (inactive)
CCOC(=O)c1c(NC(=O)CNC2CCCc3ccccc32)sc(C(N)=O)c1C (stereo not given)	-2.7% (inactive)
CCCCN(CCCC)CC(O)Cn1c2ccccc2c(=O)c2ccccc21 (stereo not given)	-7.98% (inactive)
COc1ccc(OC)c(C(=O)c2ccc(C(=O)N3CCN(Cc4csc(C)n4)CC3)cc2)c1	-9.33% (inactive)
CCO/C=C1\C(=O)N(c2ccc(OCC)cc2)C(=O)c2ccccc21	1.43% (inactive)
CC(=O)Nc1ccc(CC#N)cc1	12.5% (inactive)
COC(=O)c1sccc1NS(=O)(=O)c1ccc(F)cc1F	48.3% (active)
CC1(c2ccccc2)NC(=O)N(CC(=O)N2CC(=O)Nc3ccccc32)C1=O (stereo not given)	-7.18% (inactive)
O=C1OC[C@@H]2CCCN2C(=O)[C@H](CC(=O)N(CCO)Cc2ccccc2)C/C=C\CC[C@@H]1Cc1ccc(F)cc1	1.13% (inactive)
N/C(=N\OC(=O)CCc1ccccc1)c1cccnc1	-2.8% (inactive)
COc1ccc(-c2cc3nc(C)c(CCC(=O)NC(C)CCc4ccco4)c(C)n3n2)c(OC)c1 (stereo not given)	23.7% (inactive)
Cc1ccc(C(=O)COc2cccc(NC(=O)c3ccco3)c2)cc1	54% (active)
CCc1ccc2c(c1)C1(NN=C(c3ccccc3)S1)C(=O)N2 (stereo not given)	41.4% (active)
Nc1ccc(-c2nnc(-c3ccccc3)o2)cc1	8.79% (inactive)
O=C(CCN1CCN(c2ccccc2)CC1)NNC(=S)Nc1ccccc1	1.6% (inactive)
CS(=O)(=O)c1sc2nc(-c3ccccc3)cc(-c3ccccc3)c2c1N	46.7% (active)
O=C1N(c2ccccc2)C(=Nc2ccccc2)SC12CC2	13.6% (inactive)
N#Cc1ccc(C(=O)Nc2nc(-c3cccs3)c(C(=O)C(F)(F)F)s2)cc1	9.92% (inactive)
COC(=O)Cc1ccc(NC(=S)NCc2ccc(Cl)cc2)cc1	28% (inactive)
COc1ccc(C2CC(=O)Oc3ccc(C(C)(C)C)cc32)cc1 (stereo not given)	-0.738% (inactive)
